The list is not random: actives were taken first. Their share in the collection is about 3.2%.
FBA Mtb inh: inhibitors of M. tuberculosis fructose-bisphosphate aldolase; P9WQA3; purified M. tuberculosis FBA, fluorescence read-out; inhibition, % at 1 µM; hit rate 2.3% among 360,000; in the data active means inhibition above about 27%;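 further: 0% = vehicle and 100% = reference inhibitor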
UGM FP inh: Mtb UDP-galactopyranose mutase inhibition | hit rate 0.06% among 320,000 | purified UGM, fluorescence polarization probe displacement | P9WIQ1 | inhibition, % at 10 µM; in the data active means inhibition above about 10%, passing the limit was not always enough
Mtb bLac sens: beta-lactam sensitization of Mtb H37Rv. AID 434955. M. tuberculosis H37Rv growth with meropenem, percent inhibition. inhibition, % at 25 µM. hit rate 0.27% among 330,000; call rule not given here;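 further: growth measured after seven days incubation then overnight dye step; 0% = bacteria only wells and 100% = bacteria with antibiotic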
PriA SSB inh: K. pneumoniae PriA-SSBct interaction inhibition. inhibition, % at 33 µM. AlphaScreen SSBct-PriA binding, biotinylated peptide. hit rate 0.6% among 430,000. AID 1272365; in the data active means inhibition mostly above about 37%, no sharp cut-off; inactive means mostly below about 20%;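 further: plate controls were negative control peptide for no effect and reference peptide for full effect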
GDH-TPI inh: counter-screen for M. tuberculosis FBA inhibitors: GDH-TPI coupled enzymes. hit rate 1.2% among 360,000. GDH-TPI coupled enzyme counterscreen, NADH absorbance. inhibition, % at 4.8 µM; in the data active means inhibition above about 30%;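 further: 0% = DMSO wells and 100% = wells lacking the enzyme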
Rv3671c inh: inhibits the M. tuberculosis serine protease Rv3671c | inhibition, % at 5.96 µM | AID 2606 | hit rate 0.048% among 320,000 | P9WHR9; in the data active means inhibition above about 38%;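 further: extracellular domain of Rv3671c used as enzyme; 0% = enzyme with DMSO and 100% = no enzyme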
Target sequence (P9WHR9 whole entry, looked up, the tested form may be a part): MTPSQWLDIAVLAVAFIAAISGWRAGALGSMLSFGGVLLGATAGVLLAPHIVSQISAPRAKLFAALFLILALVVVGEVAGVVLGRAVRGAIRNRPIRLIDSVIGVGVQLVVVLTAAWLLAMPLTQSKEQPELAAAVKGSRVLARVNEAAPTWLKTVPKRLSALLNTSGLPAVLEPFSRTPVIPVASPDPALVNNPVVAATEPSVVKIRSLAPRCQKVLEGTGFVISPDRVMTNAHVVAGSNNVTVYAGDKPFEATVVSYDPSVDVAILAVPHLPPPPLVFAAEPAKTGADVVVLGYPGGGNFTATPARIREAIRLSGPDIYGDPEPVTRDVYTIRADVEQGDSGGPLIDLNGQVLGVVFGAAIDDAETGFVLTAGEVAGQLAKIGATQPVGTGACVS
The depositor's hits bear a star; i = inactive; . = no result given; + = active, no number; ! = repeats disagree.

SMILES	FBA Mtb inh	UGM FP inh	Mtb bLac sens	PriA SSB inh	GDH-TPI inh	Rv3671c inh
Clc1ccccc1C1Nc2cccc3cccc(c23)N1	2.0	-0.3	-5.2	17.9	14.3	5.7
COc1ccc(-c2c(C#Cc3ccsc3)c3cc(-c4ccc5c(c4)OCCO5)ccc3n2C)cc1	18.9	0.8	4.5	-1.0	42.1*	-1.9
CS(=O)(=O)c1cccc(-c2nnc(NC(=O)C3CC(=O)N(c4ccccc4)C3)o2)c1 (centres undefined)	.	.	.	20.0	.	.
O=S(=O)(NCc1cccs1)c1cccc(C(F)(F)F)c1	.	.	.	-27.0	.	.
Cc1ccccc1N1CCN(Cc2ccc(O)c3ncccc23)CC1	.	.	.	86.9*	.	.
Cc1cc(C)c(NC(=O)CSc2cn(C)c3ccccc23)c(C)c1	.	.	.	4.0	.	.
O=C(C[C@@H](C(=O)O)N1CCNCC1)Nc1c(Cl)cccc1Cl	.	.	.	-6.0	.	.
Cc1cc(C(=O)Nc2nc(-c3ccccn3)cs2)c(C)o1	.	.	.	82.4*	.	.
COc1nc2ccccc2nc1N1CC1	28.8*	.	.	.	.	.
NC(=O)CC(NC(=O)OCc1ccccc1)C(=O)O (centres undefined)	0.7	1.8	-13.3	-4.8	0.0	2.6
CC(C)(C)CC(=O)Nc1cccc(-c2cn3cccnc3n2)c1	+	-2.4	-6.8	-1.0	6.8	-3.9
CN(C)S(=O)(=O)c1ccc(C(=O)Nc2nc(-c3ccccn3)cs2)cc1	.	.	.	31.1	.	.
CC(/C=N/NC(=O)c1sc(N)nc1C)=C\c1ccccc1	-4.4	-1.0	2.1	.	37.0*	5.8
N#C/C(=C(/O)CSc1ccccc1C(=O)O)c1nc2ccccc2s1	-3.9	14.5*	-2.1	-5.7	73.4*	0.2
COc1ccc(-c2csc3ncnc(SCC(=O)Nc4nc(-c5ccccc5)ns4)c23)cc1	.	.	.	-15.0	.	.
COc1cc2[nH]c(=S)[nH]c(=O)c2cc1OC	.	.	.	-11.0	.	.
CC(C)NC(=O)c1nnn(-c2cccc(Br)c2)c1N	.	.	.	-1.0	.	.
O=C(NCCCn1ccnc1)C(=O)NCC1OCCN1S(=O)(=O)c1ccc(Cl)cc1 (centres undefined)	-2.0	-3.0	0.7	60.9*	-9.3	4.7
Cn1c(=O)c2c(nc(N/N=C/c3ccco3)n2C)n(C)c1=O	1.3	-0.5	3.8	i	56.1*	-5.0
CCCN1CCCc2cc(CCNC(=O)C(=O)Nc3ccc(OC)c(Cl)c3)ccc21	.	.	.	37.0	.	.
CCCNc1oc(-c2cccc3ccccc23)nc1C#N	148.1*	0.8	18.1	-7.8	19.6	10.9
COc1ccc(/C=C2\Oc3cc(OCC(=O)N4CCC[C@H]4C(=O)O)ccc3C2=O)c(OC)c1OC	-1.7	0.1	1.6	-8.5	38.2*	-1.6
Cc1ccc2[nH]c3ccccc3c(=O)c2c1	136.3*	1.9	7.9	-6.8	-1.3	-4.4
COCCNc1nc(N)c([N+](=O)[O-])c(NCC2CCCO2)n1 (centres undefined)	-3.1	-0.2	-3.8	-4.9	37.9*	4.1
CCn1c(/C=C/c2cc[n+](C)cc2)nc2ccccc21	6.1	1.6	-1.1	-6.8	13.1	-5.2
SMILES	FBA Mtb inh	UGM FP inh	Mtb bLac sens	PriA SSB inh	GDH-TPI inh	Rv3671c inh
Cc1ccc(N=c2oc3cc(O)ccc3cc2C(N)=O)cc1	+	1.7	5.6	6.6	7.5	-13.6
Cn1c(O)c(C=NNC(=O)c2cc3ccccc3cc2O)c2ccccc21	.	.	.	3.0	.	.
NC(=O)N=Nc1c2[nH]c3ccccc3nc-2c2ccccc12	1.9	-0.3	99.0	-11.7	36.2*	-6.8
C=CCNc1sc(C(=O)c2ccc(C)cc2)c(N)c1C#N	2.6	-0.2	16.9	-4.2	13.7	1.6
Cc1cccn2c(=O)c3cc(C(=O)NCC4CCCO4)c(=N)n(Cc4cccnc4)c3nc12 (centres undefined)	+	-0.6	-0.8	0.2	12.7	2.8
O=C(c1ccccc1C(F)(F)F)N1CCN(c2ccc(-c3ccccn3)nn2)CC1	.	.	.	150.0*	.	.
COc1cccc2c(SCC(=O)NN=Cc3ccc(O)cc3O)cc(C)nc12	.	.	.	-1.7	.	.
Cc1[nH]c(C(=O)O)c(C#N)c1C(=O)c1ccccc1	1.2	0.3	-4.8	-0.2	14.2	-6.4
Cc1cc2cc(CNC(=O)Nc3c[nH]c4ccccc34)ccc2[nH]1	.	.	.	33.0*	.	.
Cc1c(C)c2cc(Cl)c(OCC(=O)Nc3ccccn3)cc2oc1=O	1.7	.	.	.	-8.0	.
COc1ccc2cc(C=O)n(C)c2c1	1.7	0.1	-6.1	-10.2	44.5*	-5.8
O=c1oc2ccccc2cc1-c1nc2c(s1)CCCC2	138.7*	0.5	.	-25.7	13.4	-7.3
CC(C)NC(=O)COC(=O)c1ccc(Cl)c(S(N)(=O)=O)c1	1.4	-1.4	-12.0	-8.1	4.4	-9.6
CCOc1cc(C(=S)N2CCOCC2)ccc1OC(=O)/C=C/c1ccc(OC)c(OC)c1	0.9	-2.0	.	-5.2	37.5*	-5.7
CCc1cc2c(=O)c(-c3nc4ccccc4n3C)c(C)oc2c(CN2CCN(CCO)CC2)c1O	11.9	-0.2	-4.6	6.0	35.1*	3.0
CCOC(=O)c1cc2c(=O)n3cccc(C)c3nc2n(Cc2ccco2)c1=NC(=O)c1ccc(C)cc1	1.1	.	.	-21.4	2.6	.
COc1ccc(CN2CCN(c3cc(C)nc4c5c(C)cc(C)nc5nn34)CC2)cc1F	125.1*	1.2	-0.9	-8.9	5.0	3.9
CCn1cc(/C=C(\NC(=O)c2ccccc2F)C(=O)N2CCCC2)c2ccccc21	-6.4	0.4	4.3	-8.2	31.8*	-3.4
COc1ccccc1N1Cc2ccc(OC)c(OC)c2C1=O	5.3	-0.8	-6.8	1.6	8.2	-4.4
Cc1ccc(NC(=O)CN2C(=O)N/C(=C/c3ccc(C)s3)C2=O)cc1	-1.1	-0.4	6.4	-10.6	32.1*	-33.5
COc1ccc2c(C)c(C(=O)NCC(C)O)oc2c1OC (centres undefined)	138.2*	-1.3	-2.3	-4.3	3.4	-3.4
COCCNC(=S)NN=Cc1ccc([N+](=O)[O-])cc1	.	.	.	-2.9	.	.
CCCCn1c(=O)[nH]c(=O)c2c1nc(-c1ccc(C#N)cc1)n2C1CCCC1	166.2*	2.7	-12.6	7.5	7.4	3.9
CC(=NNC(=O)CCn1nnc2ccccc21)c1ccco1	.	.	.	-7.7	.	.
COc1cc(C=NNC(=O)c2sc(N)nc2C)cc(OC)c1OC	.	.	.	-8.9	.	.
COc1ccc2cc(C(=O)C3CCCN(C(=O)CCc4cnn(C)c4)C3)ccc2c1 (centres undefined)	126.7*	1.2	-4.8	8.0	7.8	-11.2
Cc1ccc2nc(NCc3ccccc3)c(C#N)cc2c1	12.9	2.6	1.8	-17.9	7.2	0.9
O=C1CC(C(=O)Nc2ccccc2)SC(=NNC(=O)c2ccccc2Cl)N1 (centres undefined)	.	.	.	-1.8	.	.
O=C(NCCC(O)C1CCOCC1)Nc1cccc(C(F)(F)F)c1 (centres undefined)	.	.	.	-22.0	.	.

Bioassay records: PubChem BioAssay, several laboratories
